As usually defined, the inhibition is how much of the control response was suppressed.

Hit rate of the full screen: of about 2,400 compounds, about 2,200 (92%) were called active.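 How the source made its calls: active means mean inhibition over triplicate runs exceeds the cutoff derived for the earlier primary screen (cut at about 25% in these data); inactive means the rest.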 The set was probably picked from earlier hits. The list shows a part of the results.

Platelet-activating factor acetylhydrolase IB subunit alpha2 (Homo sapiens), sequence (P68402 whole entry, looked up): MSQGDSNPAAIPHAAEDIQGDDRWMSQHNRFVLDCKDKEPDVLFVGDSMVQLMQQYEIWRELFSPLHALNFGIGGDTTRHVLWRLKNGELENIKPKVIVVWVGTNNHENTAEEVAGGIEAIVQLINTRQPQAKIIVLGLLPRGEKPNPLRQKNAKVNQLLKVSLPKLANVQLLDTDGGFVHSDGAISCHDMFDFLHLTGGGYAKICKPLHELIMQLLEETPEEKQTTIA

The assay concerns the target Platelet-activating factor acetylhydrolase IB subunit alpha2 (Homo sapiens) (UniProt P68402). The assay can be described thus: PAFAH1B2 inhibitors, confirmation, biochemical, fluorescence polarization, FP-rhodamine probe, triplicate (AID 493034).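 Further: 0% = enzyme with DMSO and 100% = wells lacking PAFAH1B2 protein; inhibitors lower polarization by leaving the probe unbound.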 Conditions: recombinant PAFAH1B2, FP-rhodamine probe fluorescence polarization; at 3.39 µM; stronger effect = higher value.
As for `CCOc1cc(/C=C(/C#N)c2ccc(F)cc2)ccc1OCc1ccc(C(=O)O)o1`, the inhibition is 4.35% (inactive).
For `CC(NC(=O)COC(=O)C12CC3CC(CC(Br)(C3)C1)C2)c1ccccc1` (centres undefined) the value was 31% (active).
With `Cc1csc(SCC(=O)NCCc2ccc(Cl)cc2)n1` the figure was 22.8% (inactive); with `COc1ccccc1CNC(=O)COC(=O)c1ccc(C(=O)c2ccccc2)cc1`, 3.07% (inactive).
With `O=C(CCCN1C(=O)/C(=C\c2ccccc2)SC1=S)Nc1ccc(O)cc1C(=O)O` the figure was 61.7% (active); with `O=C(O)CN1C(=O)C2C3CC(C2C1=O)C1C(c2ccccc2)c2sc(=O)[nH]c2SC31` (centres undefined), 59.3% (active); with `COc1cc(/C=C2\SC(=S)N(CCCCC(=O)O)C2=O)ccc1OS(=O)(=O)c1ccc(C)cc1`, 30.5% (active).
For the compound `Cc1nc(N)nc(N)c1/C=C/C(C)(C)c1ccc(Cl)cc1`, the inhibition was 66.2% (active).
For `O=C(O)c1ccc(CSCc2ccccc2Cl)o1` the value was 14.4% (inactive); for `N#Cc1c(-c2ccccc2)nc(SCC(=O)N(c2ccccc2)c2ccccc2)[nH]c1=O`, 38.8% (active).
With `COc1cc(/C=N/NC(=O)c2cc(C34CC5CC(CC(C5)C3)C4)[nH]n2)ccc1O` the figure was 24.7% (active); with `CCCCCCCCCCCCCC(=O)O`, 22.4% (inactive); with `Cc1ccc(CSc2nnc(NC(=O)C3COc4ccccc4O3)s2)cc1` (centres undefined), 21.4% (inactive).
With `O=c1[nH]c(CCl)nc2cc(-c3ccc(Cl)cc3)sc12` the figure was 61% (active).
In the case of `Nc1nc(-c2ccccc2)cs1`, the inhibition was 35.5% (active).
For `N#Cc1c(-c2ccccc2)nc(SCC(=O)Nc2ccc(OC(F)(F)Cl)cc2)[nH]c1=O` the value was 76.1% (active); for `Cc1ccc(C)c(NC(=S)NCCSc2ccc(Cl)cc2)c1`, 23.1% (inactive).
With `CCC(C)CCCCCCCCCCC(=O)O` (centres undefined) the figure was 16.6% (inactive); with `Clc1ccc(SCCn2ccnc2)cc1`, 37.8% (active); with `O=C(Nc1nc2ccc(S(=O)(=O)N3CCCCC3)cc2s1)c1ccncc1`, 20.7% (inactive).
For `COc1cc(Cl)cc(C(c2c(C(=O)O)[nH]c3ccccc23)c2c(C(=O)O)[nH]c3ccccc23)c1O` the value was 71% (active); for `O=C1NC[C@H](c2ccccc2)OC(=O)[C@H](Cc2ccc(F)cc2)C/C=C\C[C@H]1CC(=O)N(CCO)Cc1ccccc1`, 49.6% (active).
`O=C1N[C@@H](Cc2c[nH]c3ccccc23)COC(=O)[C@@H](Cc2ccc(F)cc2)CC/C=C/C[C@@H]1CC(=O)N(CCO)Cc1ccccc1`: the inhibition is 21.5% (inactive).
With `CC(C)CCNC(=O)Cc1c(C(=O)O)[nH]c2ccc(Cl)cc12` the figure was 43.9% (active); with `Cc1ccc(S(=O)(=O)N2[C@@H](c3ccc(C(C)(C)C)cc3)C(C(=O)O)=CC[C@H]2c2ccc(Cl)c(Cl)c2)cc1`, 58.5% (active).
Turning to `CC(/C=C1\SC(=S)N(NS(=O)(=O)c2ccccc2)C1=O)=C\c1ccccc1`, the inhibition was 39.6% (active).
With `C=CCn1c(-c2cccn(Cc3ccc(Cl)cc3)c2=O)n[nH]c1=S` the figure was 22.8% (inactive).
As for `CCC(Sc1nc(-c2cccc(OC)c2)c(C#N)c(=O)[nH]1)C(=O)Nc1nnc(C(C)C)s1` (centres undefined), the inhibition was 34.6% (active).
As for `N=C(N)c1ccc(N=Nc2c(O)ccc3c2[nH]c2ccccc23)cc1`, the inhibition was 33.4% (active).
With `CCc1ccc(-c2cc(C(=O)Nn3cnnc3)c3ccccc3n2)cc1` the figure was 30.2% (active); with `Nc1ccc(CSc2ccccc2)cc1`, 30.1% (active); with `CCn1c(SCC(=O)N(C)C)nc2cc(S(=O)(=O)N3CCOCC3)ccc21`, 4.4% (inactive).
With `OC(c1ccc(F)cc1)(C1CCCCC1)C(CN1CCOCC1)c1ccccc1` (centres undefined) the figure was 23.5% (inactive).
On to `Cc1ccc(S(=O)(=O)N2[C@@H](c3ccc(Br)cc3)C(C(=O)O)=CC[C@H]2c2ccc3c(c2)OCO3)cc1`, for which the inhibition is 59.1% (active).
For `O=C(CNS(=O)(=O)c1ccccc1)NCC(=O)OCc1ccc(Br)cc1` the value was 23.9% (inactive); for `C/C(CC(C)(C)C1CCCCC1)=N\NC(N)=S`, 30.1% (active).
With `Cc1noc(C)c1COc1ccccc1C(=O)NC(C)c1ccc(Cl)cc1` (centres undefined) the figure was 15.7% (inactive); with `O=C(O)c1[nH]c2ccccc2c1C(c1ccccc1)c1c(C(=O)O)[nH]c2ccccc12`, 75.9% (active); with `CCc1ccc(-c2nc(CSCC(=O)N3CCN(c4ccccn4)CC3)c(C)o2)cc1`, 53% (active).
With `CC(C)(C)[C@@H]1COC(=O)[C@H](Cc2ccc(F)cc2)C/C=C\C[C@@H](CC(=O)NCCO)C(=O)N1` the figure was 17.5% (inactive); with `CCOC(=O)C1CCCN(C(=O)Cc2c(C(=O)O)[nH]c3ccccc23)C1` (centres undefined), 28.4% (active); with `CC(Sc1ccc(Br)cc1)C(N)=O` (centres undefined), 27.6% (active).
As for `COc1cc(C=O)ccc1OCCSc1ccc(C)cc1`, the inhibition is 23% (inactive).
With `O=C(O)C1=C[C@H](c2ccc(C(F)(F)F)cc2)C[C@H](OCc2ccc(CO)cc2)O1` the figure was 26% (active); with `Nc1nc(-c2ccc(F)cc2)cs1`, 55.6% (active); with `CNC(=O)c1cc(C(=O)c2ccc(Cl)cc2)c(Br)[nH]1`, 14% (inactive).
For `Cc1ccc(CNC(=O)Nc2ccc(Cl)cc2)cc1`, the inhibition is 1.92% (inactive).
For `O=C(CCN1C(=O)/C(=C/c2ccccc2F)SC1=S)N[C@@H](CO)Cc1ccccc1` the value was 60.2% (active).
With `CN(CCc1ccccn1)C(=S)NC(=O)c1ccco1` the figure was 3.54% (inactive).
Consider `C/C(=N\O)C1/C(=N/O)CC2C1C2(C)C` (centres undefined), for which the inhibition is 31.7% (active).
For `COc1ccccc1NC(=O)C(=O)NNS(=O)(=O)c1ccc2ccccc2c1` the value was 23.4% (inactive); for `O=C(Nc1ccc(N2CCOCC2)cc1)C1(c2ccc(Cl)cc2)CCC1`, 78.4% (active).
For `O=C(CSc1nc(C2CC2)nc2ccccc12)Nc1ccc2c(c1)OCCO2` the value was 1.2% (inactive); for `CC(CCc1ccccc1)NC(=O)COC(=O)C12CC3CC(CC(Br)(C3)C1)C2` (centres undefined), 38.2% (active).
For the compound `CCOc1ccc(OCCSc2nc3ccccc3c(=O)[nH]2)cc1`, the inhibition is 3.03% (inactive).
For `Cc1c(NC(=O)CCSc2ccc(Cl)cc2)c(=O)n(-c2ccccc2)n1C` the value was 24% (inactive); for `CCN(CC)S(=O)(=O)c1ccc(C(=O)NNC(=O)C2CCN(S(=O)(=O)c3ccc(Cl)cc3)CC2)cc1`, 37.9% (active); for `O=C(O)CCn1cc(/C=C\C(=O)c2ccc(Cl)cc2)c(-c2cccc(Br)c2)n1`, 41.1% (active).
With `CC(C)(c1ccc(O)cc1)c1ccc(O)cc1` the figure was 42.2% (active).
For `CC(NC(=O)CN(C)S(=O)(=O)c1cccc2nsnc12)c1ccccc1` (centres undefined) the value was 22.2% (inactive).
Consider `OC(c1ccccc1)(c1ccc(F)cc1)C(c1ccccc1)N1CCOCC1` (centres undefined), for which the inhibition was 21.9% (inactive).
For `O=C1C(c2ccccc2)NC(=S)N1C1CCCCC1` (centres undefined) the value was 20.2% (inactive); for `Cc1ccc(S(=O)(=O)n2ccc3c(OCCOCCSCC(NC(=O)OC(C)(C)C)C(=O)O)cccc32)cc1` (centres undefined), 85.8% (active).
For `O=c1[nH]c2c(s1)C(c1ccco1)C1C3CCC(C3)C1S2` (centres undefined) the value was 51.9% (active).
